Read-out in test [1]: Thrombomodulin, THBD (gene 7056)
The experiment in a line: BSK_CASM3C_Thrombomodulin: BioMAP Diversity Plus: CASM3C Assay for Thrombomodulin Biomarker Activity (AID 2283051).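 Also: thrombomodulin protein level measured by ELISA 24 h after dosing.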 Conditions: primary human coronary artery smooth muscle cells; actives raise or lower the signal.

Read-out in test [2]: Tissue Factor, F3 (gene 2152)
Put plainly: BSK_CASM3C_TissueFactor: BioMAP Diversity Plus: CASM3C Assay for Tissue Factor Biomarker Activity (AID 2283052).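 Also: cell surface tissue factor protein level read by ELISA.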 The note with it: primary human coronary artery smooth muscle cells; actives raise or lower the signal.

Read-out in test [3]: Interferon-gamma inducible Protein 10 (IP10), CXCL10 (gene 3627)
Put plainly: BSK_hDFCGF_IP10: BioMAP Diversity Plus: hDFCGF Assay for Interferon-gamma inducible Protein 10 (IP10) Biomarker Activity (AID 2283053). The note with it: primary human foreskin fibroblasts; actives raise or lower the signal. The gist of the method: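 Chemical-treated human skin fibroblasts (primary) were sampled at 24 h for IP-10 by ELISA. Both increases and decreases relative to DMSO were scored.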

Read-out in test [4]: Urokinase-type plasminogen activator receptor (uPAR), PLAUR (gene 5329)
Put plainly: BSK_CASM3C_uPAR: BioMAP Diversity Plus: CASM3C Assay for Urokinase-type plasminogen activator receptor (uPAR) Biomarker Activity (AID 2283054).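 Also: cell-surface uPAR protein level quantified by ELISA.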 Conditions: primary human coronary artery smooth muscle cells; actives raise or lower the signal.

Read-out in test [5]: Vascular cell adhesion molecule 1 (VCAM1), VCAM1 (gene 7412)
The experiment in a line: BSK_CASM3C_VCAM1: BioMAP Diversity Plus: CASM3C Assay for Vascular cell adhesion molecule 1 (VCAM1) Biomarker Activity (AID 2283055).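 Also: VCAM-1 protein level quantified by ELISA on the cells.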 The note with it: primary human coronary artery smooth muscle cells; actives raise or lower the signal.

Read-out in test [6]: Collagen III, COL3A1 (gene 1281)
The experiment in a line: BSK_hDFCGF_CollagenIII: BioMAP Diversity Plus: hDFCGF Assay for Collagen III Biomarker Activity (AID 2283056). The note with it: primary human foreskin fibroblasts; actives raise or lower the signal. The gist of the method: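 Cells: human foreskin fibroblasts, primary. Dosing followed by 24 h incubation, then ELISA for collagen III. Both increases and decreases scored relative to DMSO.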

Read-out in test [7]: Interleukin-8 (IL8), CXCL8 (gene 3576)
Put plainly: BSK_hDFCGF_IL8: BioMAP Diversity Plus: hDFCGF Assay for Interleukin-8 (IL8) Biomarker Activity (AID 2283058). The note with it: primary human foreskin fibroblasts; actives raise or lower the signal. The method in brief: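 IL-8 levels from compound-treated primary human fibroblasts were read by ELISA at 24 h, with DMSO serving as baseline for bidirectional fitting.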

Test [8] can be described thus: BSK_hDFCGF_Proliferation: Cell Proliferation Assessment in the BioMAP Diversity Plus: hDFCGF Assay (AID 2283059).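 Also: curves fitted for both rise and fall of signal versus DMSO baseline.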 Conditions: primary human foreskin fibroblasts. The method in brief:
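Steps: dose primary human dermal fibroblasts (foreskin); […] fix in 10% TCA; stain with 0.1% SRB; read 560 nm; fit gain or loss of signal against DMSO.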

Read-out in test [9]: Macrophage colony-stimulating factor (MCSF), CSF1 (gene 1435)
The experiment in a line: BSK_hDFCGF_MCSF: BioMAP Diversity Plus: hDFCGF Assay for Macrophage colony-stimulating factor (MCSF) Biomarker Activity (AID 2283060). Conditions: primary human foreskin fibroblasts; actives raise or lower the signal. The gist of the method: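 M-CSF levels, determined by ELISA, are taken at 24 h after dosing human skin fibroblasts. Responses in either direction are fitted with DMSO serving as the baseline.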

Molecules are shown by their SMILES. Activity calls are given as the source filed them. The calls were made as follows: active = hit-call score of the fitted dose curve at least 0.9, where 1 is the maximum; inactive = score below 0.9.

`O=C(O)Cc1ccccc1Nc1c(Cl)cccc1Cl`: the result in [1], in [2], in test [3], in [4], in [5] and in test [7] was inactive. In test [9], the result was inactive. The AC50 in [6] and in test [8] was 20 µM (active) in each case.

For `CCCc1cc(=O)[nH]c(=S)[nH]1`, the outcome in test [1], in test [2], in test [3], in test [4], in [5] and in [6] was inactive. For the same compound, the result in test [7], in test [8] and in test [9] was inactive.

`O=c1c(O)c(-c2ccc(O)c(O)c2)oc2cc(O)cc(O)c12`: the result in test [1], in test [5], in test [6] and in test [7] was inactive. In addition, the AC50 (commonly the midpoint of the concentration-response curve, whichever way the signal moves) in test [2] was 4.13 µM (active); in test [3], 20 µM (active); in [4], 6.66 µM (active); in test [8], 11.5 µM (active); in [9], 7.26 µM (active).

`CCCCCCCC=O`: the outcome in [1], in test [2], in test [3], in [4], in [5] and in [6] was inactive. The result in test [7], in [8] and in test [9] was inactive.

As for `Clc1cc(Cl)c(Cl)cc1Cl`, the outcome in [1], in [2], in [3], in [4], in test [5] and in [6] was inactive. The result in test [7], in test [8] and in test [9] was inactive.

For the compound `O=C(O)CCCCC(=O)O`, the result in test [1], in [2], in [3], in test [4], in test [5] and in [6] was inactive. The result in test [7], in test [8] and in test [9] was inactive.

As to `NCCO`, the AC50 in [1] is 0.937 µM (active). Also, the outcome in test [2], in [3], in test [4], in [5], in test [6] and in test [7] was inactive. In addition, the result in test [8] and in test [9] was inactive.

With `CN1CCCC1=O`, the outcome in test [1], in test [2], in test [3], in test [4], in test [5] and in [6] was inactive. Moreover, the result in [7], in test [8] and in [9] was inactive.

As for `COCCOC[C@H](CC1(C(=O)NC2CCC(C(=O)O)CC2)CCCC1)C(=O)Oc1ccc2c(c1)CCC2` (some centres not stated), the outcome in test [1], in test [2], in test [3], in test [4], in test [5] and in test [6] was inactive. Moreover, the outcome in test [7], in [8] and in test [9] was inactive.

Take `Cc1nc(-c2ccc3c(c2)CCN(CCC2CCC(NC(=O)/C=C/c4ccc(F)cc4)CC2)CC3)no1` (configuration not stated): the outcome in test [1], in test [2], in [3], in test [4], in [6] and in test [7] was inactive. The result in test [8] and in [9] was inactive. In addition, the AC50 in [5] was 6.35 µM (active).

With `Cc1cccc(Nc2cc(Cl)nc(SCC(=O)O)n2)c1C`, the result in [1], in test [2], in [3], in test [4], in test [5] and in test [6] was inactive. Also, the outcome in test [7], in [8] and in test [9] was inactive.

`CCCCCCCCCCCCCCCCCC(=O)O`: the outcome in [1], in test [2], in test [3], in test [4], in [5] and in test [6] was inactive. Further, the result in test [7], in test [8] and in test [9] was inactive.

With `CCCCN(CCCC)CCCC`, the result in test [1], in test [2], in test [3], in [4], in test [5] and in test [6] was inactive. In addition, the outcome in test [7], in test [8] and in [9] was inactive.

In the case of `COC(=O)c1ccc(O)cc1`, the result in [1], in [2], in test [3], in test [4], in [5] and in [6] was inactive. The outcome in test [7], in test [8] and in test [9] was inactive.

In the case of `COc1cc(-c2nc(NC(=O)c3cc4cc(C)cc(C)c4n3CC(=O)O)sc2CCC2CCCCC2)c(OC)cc1Cl`, the result in [1] and in test [2] was inactive. Moreover, the AC50 was 0.46 µM (active) in [3]; 6.56 µM (active) in test [4]; 10.2 µM (active) in test [5]; 0.203 µM (active) in [6]; 2.36 µM (active) in test [7]; 0.128 µM (active) in test [8]. Also, in test [9], the AC50 was 0.42 µM (active).

For `COc1cc(S(=O)(=O)O)c(C)cc1N=Nc1c(O)ccc2cc(S(=O)(=O)O)ccc12`, the result in test [1], in [2], in test [3], in [4], in test [5] and in [6] was inactive. In addition, the outcome in test [7], in test [8] and in test [9] was inactive.

Regarding `CCCCOC(=O)CCCCCCCCC(=O)OCCCC`, the result in test [1], in [2], in test [3], in test [4], in [5] and in test [6] was inactive. For the same compound, the result in test [7], in test [8] and in [9] was inactive.

With `CCCCCCCCCCO`, the result in test [1], in test [2], in test [3], in test [4], in [5] and in test [6] was inactive. The result in test [7], in test [8] and in test [9] was inactive.

Consider `CCCCCCCCCCCCCO`, for which the AC50 in [1] was 20.6 µM (active); in [3], 13.2 µM (active); in test [5], 28.3 µM (active); in test [6], 12.9 µM (active); in test [7], 29.9 µM (active); in [8], 8.61 µM (active). Also, the AC50 in test [9] was 13.7 µM (active). For the same compound, the outcome in test [2] and in [4] was inactive.

In the case of `CC1(C)NC(=O)NC1=O`, the outcome in test [1], in test [2], in test [3], in [4], in [5] and in test [6] was inactive. In addition, the outcome in [7], in test [8] and in test [9] was inactive.

As to `COc1ccc2c(c1)c(CC(=O)O)c(C)n2C(=O)c1ccc(Cl)cc1`, the result in [1], in test [2], in test [3], in [4], in test [5] and in test [7] was inactive. Further, the outcome in test [9] was inactive. Further, the AC50 is 20 µM (active) in test [6] and 13.1 µM (active) in test [8].

As for `OC[C@@H](O)[C@@H](O)[C@H](O)[C@H](O)CO`, the result in [1], in test [2], in [3], in test [4], in test [5] and in [6] was inactive. The outcome in test [7], in test [8] and in [9] was inactive.

Regarding `Cc1cc(=O)[nH]c(=S)[nH]1`, the result in [1], in test [2], in [3], in [4], in test [5] and in [6] was inactive. In addition, the result in test [7], in test [8] and in test [9] was inactive.

The values are drawn from PubChem BioAssay (EPA / NIEHS).
